Experimental data: PubChem BioAssay
A number with no mark means an inactive call. No rule for the calls is given here.

biological target: Pantothenate synthetase (Mycobacterium tuberculosis (strain ATCC 25618 / H37Rv)) (UniProt P9WIL5); test: Recombinant Mtb pantothenate synthetase (PanC) inhibitors, coupled enzyme, confirmatory (AID 375); conditions: coupled enzyme assay; at 10 µM, hits give high values;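 also: 0% = full reaction with vehicle and 100% = no enzyme background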
Sequence (P9WIL5 whole entry, looked up): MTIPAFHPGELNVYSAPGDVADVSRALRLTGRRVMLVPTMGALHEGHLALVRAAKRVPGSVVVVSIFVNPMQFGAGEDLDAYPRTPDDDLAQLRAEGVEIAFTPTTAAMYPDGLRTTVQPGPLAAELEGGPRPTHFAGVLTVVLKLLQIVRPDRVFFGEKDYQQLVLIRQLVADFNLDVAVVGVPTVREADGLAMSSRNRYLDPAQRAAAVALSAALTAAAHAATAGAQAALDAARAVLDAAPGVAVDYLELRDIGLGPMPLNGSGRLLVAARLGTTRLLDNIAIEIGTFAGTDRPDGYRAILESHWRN

| Structure (SMILES) | inhibition [%] |
| --- | --- |
| O=C(OCc1cc2ccccc2[nH]c1=O)c1ccncc1 | 7 |
| CCOc1cc(C(=O)Nc2c3c(nn2C(C)(C)C)CS(=O)C3)cc(OCC)c1OCC (stereo not drawn) | 4 |
| N#CCCN(Cc1cccnc1)C(=O)Nc1ccc(Cl)c(Cl)c1 | 1 |
| CC(=O)c1cccc(NC(=O)N2C3CCC2CC(O)(c2cccnc2)C3)c1 (stereo not drawn) | 0 |
| O=C(c1ccccc1F)N1CCN(Cc2cccc(Cl)c2)CC1 | 5 |
| CC(=O)OC1c2ccccc2C(=O)N1Cc1ccccc1Cl (stereo not drawn) | 0 |
| CC1CCN(C(=O)CCNS(=O)(=O)c2ccccc2)CC1 | 3 |
| CN(C)C(=O)N1CCC(C(=O)NC2CCCCCCC2)CC1 | 0 |
| Cc1cc(C)n2c(SCC(=O)Nc3cc(C)on3)nnc2n1 | 17 |
| CCOC(=O)c1ccc(NC(=O)Nc2ccn(C)n2)cc1 | 0 |
| CC1(C)CC(=O)C(C=NCC2CCNCC2)=C(O)C1 | 2 |
| O=C(O)CCc1ccc(-c2cccs2)o1 | 6 |
| CC(CCc1ccccc1)NC(=O)C1CCN(S(=O)(=O)c2cnc[nH]2)CC1 (stereo not drawn) | 4 |
| Cc1oc(-c2ccc(Cl)cc2)cc1-c1nn2c(-c3ccoc3C)nnc2s1 | 3 |
| O=C(NC1CCc2ccccc21)C1CCN(S(=O)(=O)c2ccc(-n3cnnn3)cc2)CC1 (stereo not drawn) | 10 |
| CCn1nnc(NC(=O)c2cc3ccccc3o2)n1 | 0 |
| O=C(Cn1c(C(=O)NCC2CCCO2)cc2sccc21)c1ccccc1 (stereo not drawn) | 0 |
| COc1ccc(C(=O)Nc2ccc(Cl)c(Cl)c2)c(OC)n1 | 0 |
